The campaign covered roughly 2,100 compounds. About 260 (12%) were called active. About 58% were inconclusive and are not listed. Some of the results follow. A number with no mark means an inactive call. Calls come from the whole dose curve; as a rule, active = well fitted cell-killing curve with a large enough effect; inconclusive = small, poorly fitted or top-dose-only effect, or effect the other way; inactive = flat fitted curve, though single readings scatter.
Potency is the fitted concentration of half-maximal effect.

A short description of the test: Viability Counterscreen for Confirmatory qHTS for Inhibitors of ATXN expression. Note: nearly all actives have a fitted effect of over 50% in size. The following applies: HEK-293 ATXN2-luc cells viability, CellTiter-Fluor, 24 h; activity change, negative = cytotoxicity: at the top concentration. The method, boiled down:
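Cells with an ATXN2-luciferase reporter were dosed in a dilution series for 24 h at 37 degrees C. Viability was read first with Gly-Phe-AFC at 25 uM final (fluorescence, ex 405/em 540), then SteadyGlo luminescence. Medium-only wells defined 100% inhibition.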
Regarding `O=C(NNc1ccnc2cc(Cl)ccc12)C1CCCCC1`, the “activity change, negative = cytotoxicity” value is -17%.
The same measure, in the same setting: with `COc1cc(OC)cc(-c2cc3nc(C)c(CCC(=O)O)c(C)n3n2)c1` the figure was -13.3% [at 57.5 µM]; with `Cc1cccc(OCCCC(=O)Nc2nc3ccccc3[nH]2)c1`, -19.4%.
As for `COc1ccc(C2CC(c3ccccc3C(F)(F)F)=NN2c2ccc(S(N)(=O)=O)cc2)cc1` (stereo unspecified), the “activity change, negative = cytotoxicity” value is 13.8% [at 57.5 µM].
In the case of `O=C(Nc1ccc(Br)cc1)c1cccc(OC(=S)N2CCOCC2)c1`, the “activity change, negative = cytotoxicity” value is -8.47%.
On to `Cc1nc2ncnn2c(N2CCN(c3cccc(C(F)(F)F)c3)CC2)c1C`, for which the “activity change, negative = cytotoxicity” value was -26.9%.
For `O=C1C=CCC(/C=C/c2ccccc2)O1` (stereo unspecified), the Potency is 20 µM (active).
In the case of `N#Cc1nc(COc2ccc(-c3ccccc3)cc2)oc1NCc1cccnc1`, the “activity change, negative = cytotoxicity” value was -11.9%.
In the case of `O=C(CNC(=O)c1cccc(Br)c1)N/N=C/c1cc(Br)cc(Br)c1O`, the “activity change, negative = cytotoxicity” value was -26.1% [at 57.5 µM].
Consider `O=C(Nc1cccnc1)C1Cc2c(-c3ccc4c(c3)OCO4)ccnc2O1` (stereo unspecified), for which the “activity change, negative = cytotoxicity” value is -4.94%.
Still for that read-out and setting: the value for `Cc1ccc2c(CC(=O)NNC(=O)c3ccccc3O)coc2c1` was -16%.
For the compound `COc1cc(C=CC(=O)c2cc(OC)c(OC)c(OC)c2)cc(OC)c1OC`, the Potency was 17.8 µM (active).
As to `Cc1ccc(-c2csc(N3CCN(c4cc5c(cc4Cl)nc(-c4ccncc4)n5CCOCCO)CC3)n2)cc1`, the “activity change, negative = cytotoxicity” value is -22.6% [at 57.5 µM].
Still for that read-out and setting: the value for `Nc1ccn(C2OC(COP(=O)(O)O)C(O)C2O)c(=O)n1` (stereo unspecified) was -26.7% [at 57.5 µM]; that for `C=CCOC(=O)C1=C[C@@H](c2ccc3c(c2)OCO3)C[C@@H](OCCCCO)O1` was -28.3% [at 57.5 µM]; that for `Cc1ccc(/C=C2\SC(=S)N(CCCC(=O)Nc3ccc(O)cc3)C2=O)cc1` was -6.29%.
In the case of `O=C(c1cccc(Cl)c1)c1nn(-c2ccccc2)c(=O)cc1C(F)(F)F`, the Potency is 35.5 µM (active).
On the same count and under the same terms, with `C=CCc1ccccc1OCC(O)CN1CCN(CCN2C(=O)c3cccc4cccc(c34)C2=O)CC1` (stereo unspecified) the figure was 31.6 µM (active); with `O=C(Nc1ccccc1C(=O)Nc1nnc(C(F)(F)F)s1)c1ccccc1`, 3.98 µM (active).
With `Cc1[nH]c(=O)c(C(=O)/C=C/c2ccccc2)c2c1CCCC2`, the Potency is 20 µM (active).
Consider `NS(=O)(=O)c1ccc(Nc2nc(-c3ccc(F)cc3)cs2)cc1`, for which the “activity change, negative = cytotoxicity” value is -8.41%.
On the same count and under the same terms, the value for `O=C(NC(=S)NCc1nc2ccccc2[nH]1)c1ccc(F)cc1` was -4.93%.
Still for that read-out and setting: with `Cc1cc(Cl)c(C(=O)Nc2cccc(C(F)(F)F)c2)c(C)n1` the figure was -20.8% [at 57.5 µM]; with `CC(=O)c1sc(C(C)(C)C)cc1NC(=O)/C=C/C(=O)O`, -20% [at 57.5 µM].
Regarding `Cn1c(S(=O)(=O)c2ccc([N+](=O)[O-])cc2)nc(Br)c1Br`, the “activity change, negative = cytotoxicity” value was -5.53%.
In the case of `CCOC(=O)c1ccc2ncc(C(=O)OCC)c(Nc3ccc(N4CCOCC4)cc3)c2c1`, the Potency is 3.16 µM (active).

The values are drawn from PubChem BioAssay AID1745850 (National Center for Advancing Translational Sciences (NCATS), 2022).
